Laboratory results from PubChem BioAssay (NCI).
This is part of a sample that, as a whole, favours compounds with a hit. Of some 83,000 tested, about 20% had one in any assay.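 96-well plates, one dose, 48 hours. Percent growth reported; active if below 10.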 The source made the active and inactive calls.

test system: SK-MEL-28 melanoma; experiment: NCI-60 one-dose screen, 48 h (100 = growth as untreated, 0 = no growth, -100 = all killed); settings: 10 µM unless noted

Row | Structure (SMILES) | growth
1 | Cc1nn(-c2ccccc2)c2nc(C)n(-c3ccc(Br)cc3)c(=O)c12 | 69.3% (inactive)
2 | CCOC(=O)C(CC)n1c(=O)c2cc(OC)c(OC)cc2c2cnc3[nH]ccc3c21 (stereo not drawn) | 90.7% (inactive)
3 | CC(C)c1c(C(=O)Nc2ccccc2)c(-c2ccccc2)c(-c2ccc(F)cc2)n1CC[C@@H]1CC=CC(=O)O1 | -57.1% (active)
4 | CC(=O)N1CC(Nc2ccc(OC(F)(F)F)cc2)=CC1=O | 56.5% (inactive)
5 | Oc1ccccc1/C=N/Nc1ccc2ccccc2n1 | 74.1% (inactive)
6 | O=[N+]([O-])c1cccc(C2CC(c3ccccc3)=Nc3ccccc3S2)c1 (stereo not drawn) | 96.4% (inactive)
7 | CCCCCC(=O)N(CCCC)CCCC | 104% (inactive)
8 | CCCCCCCCCCCCCCCCNCCC[C@@H](C)[C@H]1CC[C@H]2[C@@H]3[C@H](OCCCN)C[C@@H]4C[C@H](OCCCN)CC[C@]4(C)[C@H]3C[C@H](OCCCN)[C@]12C | -64.7% (active)
9 | COc1ccc(-c2cc(NC(=O)Nc3ccc(O)cc3)no2)cc1 | 101% (inactive)
10 | O=C(O)C(O)C(O)C(=O)O.[NH-]C1CCCCC1[NH-].[Pt+2] (stereo not drawn) | 95.1% (inactive)
11 | CCCNc1nc(SC)nc(-c2cccc(N)c2)c1C#N | 121% (inactive)
12 | CC(=O)OCC(=O)C1CCC=CC1OC(C)=O (stereo not drawn) | 108% (inactive)
13 | Nc1ccc(Nc2nccc(-c3ccc4ccccc4c3)n2)cc1 | 57.2% (inactive)
14 | O=S(=O)(Nc1ccc(Cl)cc1Cl)c1ccc(-c2cnc(C3CC3)o2)cc1 | 55.3% (inactive)
15 | O=C1/C(=C/c2ccc(Cl)cc2Cl)CN(S(=O)(=O)c2ccccc2)C/C1=C\c1ccc(Cl)cc1Cl | 34.4% (inactive)
16 | COc1ccc(-c2nc(Nc3cc(C)[nH]n3)c3ccccc3n2)cc1 | 61.5% (inactive)
17 | COc1ccc(-c2csc(NC(=O)CN3CCN(c4cc5c(cc4F)c(=O)c(C(=O)O)cn5C4CC4)CC3)n2)cc1 | 39.4% (inactive)
18 | Cc1noc(C)c1-c1cc(O)cc(C(O)c2ccccc2)c1 (stereo not drawn) | 61.2% (inactive)
19 | COc1cc(OC)c(/C=C/S(=O)(=O)Cc2ccc(OC)c(N)n2)c(OC)c1 | 53.7% (inactive)

Row | Structure (SMILES) | growth
20 | Oc1ccc(Nc2nccc(-c3ccc4ccccc4c3)n2)cc1 | 50.6% (inactive)
21 | Cc1cc(Nc2nc(N3CCNCC3)nc3ccccc23)n[nH]1 | 86% (inactive)
22 | CCCCCN(CCCCC)CCC[C@@H](C)[C@H]1CC[C@H]2[C@@H]3[C@H](OCCCN)C[C@@H]4C[C@H](OCCCN)CC[C@]4(C)[C@H]3C[C@H](OCCCN)[C@]12C | 27.9% (inactive)
23 | C[C@@H]1CC[C@@H]2[C@@H]1[C@H](OC(=O)/C=C/c1ccccc1)[C@]1(c3ccccc3)C[C@@H](OC(=O)CO)[C@@]2(C)O1 | 101% (inactive)
24 | COc1ccc(C2CC(=O)Nc3c2c(C)nn3-c2nc3ccccc3[nH]2)cc1 (stereo not drawn) | 105% (inactive)
25 | O=C(/C=C/c1ccc(B(O)O)cc1)/C=C/c1ccc(B(O)O)cc1 | 86.7% (inactive)
26 | CC[C@H](Nc1cc(C)nc(N)n1)c1nc2cccc(NCc3ccc(C(=O)NO)cc3)c2c(=O)n1-c1ccccc1 | 5.53% (active)
27 | Cc1ccc(S(=O)(=O)n2cc(-c3csc(-c4cn(C)c5ncccc45)n3)c3ccccc32)cc1 | 58.8% (inactive)
28 | CC/C=C\C[C@H](O)C/C=C1/C(=O)C=C[C@@H]1C/C=C\CCCC(N)=O | -14.5% (active)
29 | Cc1cccc(NC(=O)c2sc3nc4c(cc3c2N)C(=O)CCC4)c1 | 62.2% (inactive)
30 | CC(=O)C1=C(O)C=C2Oc3c(C(=O)/C=C/c4ccccc4)c(O)c(C)c(O)c3[C@]2(C)C1=O | 43.1% (inactive)
31 | O=C1NC(=O)C(CC(=O)n2c(-c3ccccc3)nc3ccccc32)C(=O)N1 | 108% (inactive)
32 | Oc1cccc(Nc2nccc(-c3ccc4ccccc4c3)n2)c1 | 49.5% (inactive)
33 | COc1c(Cl)cc(Cl)cc1Cl | 127% (inactive)
34 | CC1(C)OCC2OC3(C(=O)O)OC(C)(C)OC3C2O1 (stereo not drawn) | 124% (inactive)
35 | O=C(NC(Cc1ccccc1)C(=O)CCl)OCc1ccccc1 (stereo not drawn) | 85.8% (inactive)
36 | O=C(N/N=C/c1ccc(O)cc1O)c1cccnc1 | 50.4% (inactive)
37 | O=c1c2cccc3c(NC4CCCCC4)ccc(c32)c2nc3ccccc3n12 | 92.1% (inactive)
38 | O=C1Nc2ccccc2/C1=C/C(=N/c1nnc(-c2ccccc2)s1)c1ccccc1 | 86.4% (inactive)
